This note sets out measurements from PubChem BioAssay.

A short description of assay [1]: inhibitors of TNFa-induced NFkB p65 translocation, primary screen, imaging, HUVEC, MLSMR starter and 10KST1 sets (AID 438;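 active = inhibition above 20% together with a positive visual image hit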;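 note: compound added about 3h40 before a 20 min TNFalpha stimulation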;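 for inhibition: signal is the nuclear over cytoplasmic p65 intensity ratio per well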). Particulars: HUVEC TNFa-induced p65 nuclear translocation; cell count: measured here: nuclei count (cytotoxicity indicator), at 2.08 µM; inhibition: at 2 µM, stronger effect = higher value, 0% TNFa-plus-vehicle, 100% no-TNFa wells.
The nature of assay [2]: reduction of polyQ htt aggregates in cells – imaging, exon1htt(103Q)mCFP cells, high-content imaging, primary screen (AID 483;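 active = visual image review flags a hit and inhibition of aggregation exceeds 20%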;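 note: compound exposure lasted 3 days before fixation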;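 for nuclei count: percent of the per-plate median nuclei count of sample wells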). The conditions noted are these: exon1htt(103Q)mCFP cell line, aggregate imaging, at 2 µM; inhibition of aggregation: stronger effect = higher value; nuclei count: measured here: cell count, toxicity.
Assay [3] in a line: endothelial E-selectin expression blockers – imaging, HUVEC, immunofluorescence, MLSMR starter and 10KST1 sets, primary screen (AID 487;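 active = visually confirmed hit in the image check and inhibition above 20%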;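 for inhibition: signal is fraction of cell area covered by stained E-selectin grains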;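 for nuclei count: 100% = median nuclei count of all wells on the same plate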). The conditions noted are these: HUVEC TNFalpha-induced E-selectin immunofluorescence imaging, at 2 µM; inhibition: stronger effect = higher value; nuclei count: measured here: cell number, toxicity.
The nature of assay [4]: Primary imaging screen for DUSP6 inhibitors that restore phospho-Erk in transfected HeLa cells, chemical complementation (AID 609;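 active = compounds giving at least 50% inhibition in the cell-based MKP-3 phosphatase rescue imaging test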;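 for inhibition: phospho-Erk level distribution per well compared with pooled transfected vehicle control wells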). Particulars: HeLa MKP-3 transfected, phospho-Erk imaging KS statistic, at 10 µM, cells stimulated with TPA for 15 min.
In assay [5] the target is Dual specificity protein phosphatase 6 (Homo sapiens) (UniProt Q16828). The description is as above. The conditions noted are these: HeLa MKP-3 transfected, phospho-Erk imaging KS statistic; at 10 µM; stronger effect = higher value; cells stimulated with TPA for 15 min.
Chain of Dual specificity protein phosphatase 6 (Homo sapiens) (Q16828 whole entry, looked up): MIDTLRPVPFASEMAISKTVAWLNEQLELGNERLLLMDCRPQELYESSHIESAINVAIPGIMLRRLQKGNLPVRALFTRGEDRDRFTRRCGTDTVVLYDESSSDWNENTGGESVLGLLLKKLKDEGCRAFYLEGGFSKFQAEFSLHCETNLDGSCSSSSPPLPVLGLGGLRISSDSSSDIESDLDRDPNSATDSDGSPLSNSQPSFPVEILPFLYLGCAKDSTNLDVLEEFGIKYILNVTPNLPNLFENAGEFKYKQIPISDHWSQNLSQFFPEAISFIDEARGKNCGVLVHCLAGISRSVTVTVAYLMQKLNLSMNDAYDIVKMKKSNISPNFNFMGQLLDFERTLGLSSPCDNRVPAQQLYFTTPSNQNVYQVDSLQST
Assay [6] deals with Voltage-gated potassium channel subunit beta-2 (Rattus norvegicus) (UniProt P62483). Nature of the assay: inhibitors of rat Kvbeta2 reductase activity – biochemical, NADPH fluorescence, primary screen (AID 622;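 active = fluorescence slope higher than the sample average by over 3 SD, cut at about -0.22 in these data, passing the limit was not always enough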;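 note: slope of raw intensity against log time taken from 70 to 1610 s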). Particulars: recombinant KvBeta, 4-cyanobenzaldehyde reduction, at 10 µM, stronger effect = higher value.
Chain of Voltage-gated potassium channel subunit beta-2 (Rattus norvegicus) (P62483 whole entry, looked up): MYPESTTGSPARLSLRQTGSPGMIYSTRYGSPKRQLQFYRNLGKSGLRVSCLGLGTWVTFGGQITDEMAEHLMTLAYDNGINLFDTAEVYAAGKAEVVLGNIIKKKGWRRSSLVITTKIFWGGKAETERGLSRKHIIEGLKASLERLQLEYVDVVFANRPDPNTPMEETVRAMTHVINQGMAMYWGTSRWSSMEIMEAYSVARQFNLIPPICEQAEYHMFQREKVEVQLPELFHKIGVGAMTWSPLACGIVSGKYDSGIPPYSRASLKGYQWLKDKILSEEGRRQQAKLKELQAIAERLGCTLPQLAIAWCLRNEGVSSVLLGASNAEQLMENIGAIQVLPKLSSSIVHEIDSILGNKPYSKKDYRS
For assay [7] the target is unchanged. Briefly: enhancers of rat Kvbeta2 NADPH turnover – biochemical, NADPH fluorescence, primary screen (AID 623;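 active = NADPH fluorescence slope more negative than the mean of all samples by about 3 SD, 99.7% confidence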;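 note: fluorescence intensity change per second fitted from 20 to 320 s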). The conditions noted are these: Recombinant KvBeta, NADPH fluorescence decrease slope, 10 min; at 10 µM; stronger effect = lower value.
Assay [8] concerns the target Alpha-2C adrenergic receptor (Homo sapiens) (UniProt P18825). Nature of the assay: compounds altering alpha2C-coupled GIRK flux – cell-based, HEK293 alpha2C/GIRK1/2, thallium flux, primary screen (AID 624;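 active = fluorescence slope after compound addition differing from the mean of all screened samples at 99.7% confidence, in either direction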;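 note: slope of fluorescence ratio to pre-addition baseline per second over 15 to 24 s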). The conditions noted are these: thallium flux BTC fluorescence, at 10 µM, actives lie on both sides.
For assay [9], the target named is Muscarinic acetylcholine receptor M4 (Homo sapiens) (UniProt P08173). Briefly: M4-linked GIRK flux change, two-sided – cell-based, HEK293 M4/GIRK, thallium flux, BTC-AM, M4 allosteric agonist project, primary screen (AID 625;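 active = fluorescence slope after compound addition differing from the mean of all tested samples at 99.7% confidence, mostly higher but some lower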;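 note: thallium influx through GIRK channels coupled to M4 in HEK293 cells with BTC-AM dye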). Particulars: at 10 µM, actives lie on both sides.
Chain of Muscarinic acetylcholine receptor M4 (Homo sapiens) (P08173 whole entry, looked up): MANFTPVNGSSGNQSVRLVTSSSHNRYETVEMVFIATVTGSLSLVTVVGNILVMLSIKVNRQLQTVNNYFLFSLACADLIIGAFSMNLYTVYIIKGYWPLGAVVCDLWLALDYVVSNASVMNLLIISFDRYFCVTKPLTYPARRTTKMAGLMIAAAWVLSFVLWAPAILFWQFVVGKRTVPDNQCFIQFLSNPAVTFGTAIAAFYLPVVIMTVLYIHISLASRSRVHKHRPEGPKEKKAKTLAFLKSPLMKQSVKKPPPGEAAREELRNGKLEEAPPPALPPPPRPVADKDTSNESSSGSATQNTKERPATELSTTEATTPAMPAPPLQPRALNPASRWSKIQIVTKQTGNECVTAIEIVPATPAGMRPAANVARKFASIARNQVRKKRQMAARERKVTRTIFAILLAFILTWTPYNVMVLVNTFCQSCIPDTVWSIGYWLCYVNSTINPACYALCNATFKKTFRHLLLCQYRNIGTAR
Assay [10] in a line: inhibitors of larval lipid processing in zebrafish, primary screen, whole organism, PED6 fluorescence, gall bladder and intestine (AID 686;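 active = a full or partial loss of lipid-probe fluorescence in the fish gall bladder, intestine or both, judged by eye; inactive = no fluorescence loss, or compound toxic to the fish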;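 note: larvae 5 to 7 days old with five fish per well; signal comes from phospholipase A2 cleavage of quenched PED6 carried via bile; overnight exposure to compound and PED6 before scoring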). The conditions noted are these: Zebrafish larvae PED6 lipid processing, fluorescence scoring; screened at 20 µM (by protocol).
Assay [11] in a line: loss of swimming-algae plug formation – whole organism, Chlamydomonas reinhardtii, WT vs cilia-less mutant, absorbance, 96-well, primary screen (AID 463189;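 active = inhibition at or above 50% relative to wild type and mutant plate controls; inactive = inhibition below 50%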;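 note: 0% = wild type cc124 cells in DMSO and 100% = ciliumless bld1 mutant cells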). Particulars: Chlamydomonas reinhardtii gravitaxis, OD600 absorbance, 2 days; at 10 µM; stronger effect = higher value.
Assay [12] can be described thus: blockers of RIG-like receptor reporter activation – cell-based, Sendai virus stimulus, luciferase, 10K MLSCN set, TLR/RLR signaling modifier project, primary screen (AID 602276;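 active = inhibition at or above 50% at 10 µM; inactive = inhibition below 50%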;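 note: firefly luciferase from ISG56 promoter only with Renilla not read in this screen; 0% = Sendai virus plus DMSO and 100% = medium plus DMSO without virus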). Particulars: HEK293 RL24 IRF3 luciferase reporter, at 10 µM, stronger effect = higher value. In general terms: In a reporter assay the amount or activity of a reporter protein is the signal.
Assay [13] can be described thus: TLR3 IRF3 reporter activation blockers – cell-based, poly I:C stimulus, luciferase, 10K MLSCN set, primary screen (AID 602277). Particulars: HEK293-TLR3 RL24 IRF3 luciferase reporter, at 10 µM, stronger effect = higher value.
The mark [14] stands for this setting: measured here: cell density z-score.
[15] abbreviates: measured here: nuclear c-Myc green intensity z-score.
Where [16] appears, read: measured here: nuclear pErk red intensity z-score, stronger effect = higher value.

Calls of active or inactive are those of the source.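 Rule for the calls, unless noted: active = inhibition of the reporter signal at or above 50%; inactive = inhibition below 50%.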

Chain of Alpha-2C adrenergic receptor (Homo sapiens) (P18825 whole entry, looked up): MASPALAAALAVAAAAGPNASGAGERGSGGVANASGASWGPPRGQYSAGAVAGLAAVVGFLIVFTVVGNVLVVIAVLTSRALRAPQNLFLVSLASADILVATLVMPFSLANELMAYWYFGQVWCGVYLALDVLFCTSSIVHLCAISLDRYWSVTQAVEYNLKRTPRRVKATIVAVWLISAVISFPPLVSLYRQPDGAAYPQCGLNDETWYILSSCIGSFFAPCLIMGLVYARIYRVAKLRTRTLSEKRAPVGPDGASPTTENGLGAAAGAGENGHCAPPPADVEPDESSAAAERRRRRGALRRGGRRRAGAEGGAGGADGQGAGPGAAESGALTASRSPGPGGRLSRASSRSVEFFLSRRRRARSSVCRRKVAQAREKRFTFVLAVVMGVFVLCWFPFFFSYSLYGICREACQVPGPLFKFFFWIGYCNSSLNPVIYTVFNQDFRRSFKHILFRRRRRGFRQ

Take `COc1ccc(-c2onc(C)c2-c2ccccc2)c(O)c1`: the cell count in assay [1] stood at 477. For the same molecule, the inhibition – broadly, the change of the read-out against control, counted positive when it falls – in assay [1] was 0.4% (inactive); in assay [3] it was -110% (inactive); in [5] it was 1.98% (inactive); in assay [11] it was -11.4% (inactive); in assay [12], 8.8% (inactive); in assay [13], 32.3% (inactive). Besides, the inhibition of aggregation in assay [2] is -9.9% (inactive). In addition, the results for the nuclei count in [2] and in assay [3] were 101% and 112%, respectively. The results for the z-score in [4] (setting [14]), in assay [4] (setting [15]) and in [4] (setting [16]) were -0.0693, -0.0566 and -1.27, respectively. For the same molecule, the values for the fluorescence slope in assay [6] and in assay [9] were -0.441 (inactive) and 0.00531 (inactive), respectively. In assay [7], the NADPH fluorescence slope is -4.2e-06 (inactive). Besides, in assay [8], the slope is 0.00908 (inactive). Also, the molecule was called inactive in assay [10].
For `Cc1cc(/C=N\O)c(C)n1-c1ccncc1`, the cell count in assay [1] was 547. Also, the inhibition in [1] was -1.1% (inactive); in assay [3], -50.3% (inactive); in assay [5], 9.82% (inactive); in assay [11] it was 19.4% (inactive); in assay [12] it was 20.1% (inactive); in assay [13], 25.1% (inactive). Moreover, in assay [2], the inhibition of aggregation was 7.2% (inactive). The nuclei count in assay [2] was determined as 92.6%; in assay [3] it was 120%. Also, the results for the z-score in [4] (setting [14]), in assay [4] (setting [15]) and in assay [4] (setting [16]) were -0.413, 0.337 and 0.578, respectively. The fluorescence slope in assay [6] was -0.47 (inactive); in assay [9], 0.00493 (inactive). For the same molecule, the NADPH fluorescence slope in [7] was -0.000127 (inactive). For the same molecule, the slope in assay [8] was 0.00523 (inactive). Also, the call in assay [10] was inactive.
`Cc1ccc(S(=O)(=O)N2CCN(c3nc(C(C)C)c4c(c3C#N)CC(C)(C)OC4)CC2)cc1`: the cell count in assay [1] was 604. The inhibition is -7.5% (inactive) in assay [1]; -19.5% (inactive) in assay [3]; 5.35% (inactive) in assay [5]; -7.57% (inactive) in assay [11]; -1.31% (inactive) in assay [12]; 44.4% (inactive) in assay [13]. Further, the inhibition of aggregation in assay [2] is -19.5% (inactive). The figures for the nuclei count in assay [2] and in assay [3] were 102% and 120%, respectively. Besides, the figures for the z-score in [4] (setting [14]), in assay [4] (setting [15]) and in [4] (setting [16]) were 0.934, 0.596 and -1.08, respectively. Also, the fluorescence slope in assay [6] was -0.441 (inactive); in [9] it was 0.00645 (inactive). In assay [7], the NADPH fluorescence slope is -8.5e-05 (inactive). Also, in assay [8], the slope was 0.00654 (inactive). In addition, the outcome in assay [10] was “inactive; toxic”.
Consider `COc1cccc(NC(=O)CC2SC(=Nc3ccccc3)NC2=O)c1` (stereo not given), for which the cell count in assay [1] worked out at 593. The inhibition is 2.2% (inactive) in assay [1]; -29.5% (inactive) in [3]; 9.91% (inactive) in [5]; 32.2% (inactive) in [11]; -8.37% (inactive) in [12]; 97.6% (active) in assay [13]. Further, the inhibition of aggregation in [2] is 32.9% (inactive). Moreover, the nuclei count in [2] amounted to 84.1%; in assay [3], 132%. Also, the z-score was -0.312 in [4] (setting [14]), -0.394 in assay [4] (setting [15]) and 0.335 in assay [4] (setting [16]). Also, the fluorescence slope in assay [6] is -0.37 (inactive); in assay [9] it was 0.00596 (inactive). The NADPH fluorescence slope in assay [7] is -1.5e-05 (inactive). Also, the slope in assay [8] was 0.00453 (inactive). Also, in assay [10], the call was inactive.
On to `Cc1nc(Sc2cccn2C)c(C(F)(F)F)c(=O)[nH]1`, for which the cell count in assay [1] worked out at 556. For the same molecule, the inhibition in [1] was -4.5% (inactive); in [3], -64.1% (inactive); in [5], 1.9e-07% (inactive); in assay [11] it was 12.2% (inactive); in [12], 13.1% (inactive); in [13], 3.1% (inactive). For the same molecule, the inhibition of aggregation in assay [2] is 4.3% (inactive). Also, the nuclei count in assay [2] was found to be 96.7%; in [3], 108%. Moreover, the z-score in [4] (setting [14]) was -1.97; in assay [4] (setting [15]), 0.557; in assay [4] (setting [16]), 2.32. For the same molecule, the values for the fluorescence slope in assay [6] and in assay [9] were -0.447 (inactive) and 0.00695 (inactive), respectively. Moreover, in assay [7], the NADPH fluorescence slope was -2.3e-05 (inactive). In addition, the slope in [8] was 0.00534 (inactive). For the same molecule, the outcome in assay [10] was inactive.
